The results in this text go back to PubChem BioAssay AID463173 (ICCB-Longwood Screening Facility, Harvard Medical School, 2010).

Hit rate of the full screen: of about 52,000 compounds, about 4,300 (8.3%) were called active. Cut-off read from the data, not from the text of the source: active = survival mostly below about 52% (no sharp cut-off); inactive = mostly above about 56%. The entries come from a sample that favours actives as a whole.

The test system of the assay is DeltatarO mutant. The experiment in a line: growth inhibition of S. aureus wild type versus tarO mutant, primary screen, teichoic acid synthesis inhibitors, RN4220, OD600 (AID 463173). Particulars: OD600, 18 h, hits give low values, screened at 18.75 µg/mL (by protocol).
For `COc1ccc(Nc2nc3ccc(C)cc3nc2-n2nc(C)cc2C)cc1Cl`, the survival was 69% (inactive).

Consider `CCN(CC)c1cc(C)c2cc(NC(=O)c3ccccc3Cl)ccc2n1`, for which the survival is 55% (inactive).

As to `CCc1ccc(NC(=O)CC2C(=O)N(c3ccc(C)cc3)C(=O)N2CCc2ccncc2)cc1` (stereo not drawn), the survival is 81% (inactive).

Regarding `COc1ccc(CNC2CCCC2)cc1`, the survival is 79% (inactive).

As for `COc1ccccc1CNc1nc2ccc(C)cc2n2nnnc12`, the survival is 17% (active).

As to `COc1ccccc1CNC(=O)c1ccc2c(c1)N(Cc1ccc(C)cc1)CCS2`, the survival was 83% (inactive).

As to `COc1ccc(CCN2C(=O)c3oc4cc(C)cc(C)c4c(=O)c3C2c2ccc(F)cc2)cc1OC` (stereo not drawn), the survival was 56% (inactive).

Consider `O=S(=O)(Nc1c(F)cccc1F)c1ccc2c(c1)OCCO2`, for which the survival is 63% (inactive).

Take `COc1ccc(S(=O)(=O)Nc2cc3c(cc2NCc2ccccc2)n(C)c(=O)n3C)cc1`: the survival is 69% (inactive).

Take `COc1ccc(-c2cc(C(=O)Oc3cccc(C)c3)c3ccccc3n2)cc1`: the survival is -2% (active).

With `CCN(C(=O)CSc1ncc(S(=O)(=O)c2ccc(C)c(Cl)c2)c(=O)[nH]1)c1cccc(C)c1`, the survival was 99% (inactive).

For `O=C(CC1SC(=NC2CCCCC2)NC1=O)Nc1ccccc1` (stereo not drawn), the survival is 89% (inactive).

Turning to `COc1cc(OC)c(NC(=O)Nc2nnc(N(C)C3CCCCC3)s2)cc1Cl`, the survival is 23% (active).

On to `COc1ccc(C2=NS(=O)(=O)N(C)C(C(=O)Nc3ccc(OC(F)(F)F)cc3)=C2)cc1`, for which the survival is 48% (active).

Consider `O=C(Cn1c(=O)n(-c2ccc(Cl)cc2)c(=O)c2sc3ccccc3c21)NC1CCCC1`, for which the survival was 90% (inactive).

In the case of `O=C1CN(C(=O)C2CCCCC2)C(c2ccccc2)c2cc(F)ccc2N1` (stereo not drawn), the survival was 70% (inactive).

`CS(=O)(=O)N1CCN(c2ncnc3c(-c4ccc(Cl)cc4)nsc23)CC1`: the survival is 99% (inactive).

On to `CCC(c1nnnn1CCOC)N1CCN(c2nc3ccccc3s2)CC1` (stereo not drawn), for which the survival was 87% (inactive).

Take `CCOc1ccc2c(c1)c(=O)c(S(=O)(=O)c1ccc(F)cc1)cn2CC(=O)Nc1ccccc1C`: the survival was 96% (inactive).

Take `Cc1ccc(C(=O)N(Cc2ccc(N(C)C)cc2)Cc2ccco2)cc1`: the survival is 73% (inactive).

`CCCCC(=O)OC1=C(C(=O)c2ccccc2)N(CC)S(=O)(=O)c2ccccc21`: the survival was 52% (inactive).

As to `Cc1ccccc1C(=O)Nc1sc2c(c1C(=O)N1CCCCC1)CCC(C)C2` (stereo not drawn), the survival is 49% (inactive).

On to `COc1ccccc1N1CCN(C(=O)c2cnn(-c3ccc(F)cc3F)c2C2CCNCC2)CC1`, for which the survival was 32% (active).

For the molecule `COc1ccc(-c2coc3c2c(C)cc2oc(=O)cc(C)c23)cc1`, the survival is 82% (inactive).

Turning to `Cc1ccc(CNC(=O)c2ccc(CS(=O)(=O)Cc3ccc(F)cc3)o2)cc1`, the survival was 77% (inactive).

For `CCn1nc(C)c2c(-c3ccccc3)cc(=O)n(C(C)C(=O)NCCc3ccc(OC)c(OC)c3)c21` (stereo not drawn), the survival is 92% (inactive).

With `COc1cc([C@@H]2Nc3c(F)cccc3[C@@H]3C=CC[C@@H]32)cc(Br)c1OC`, the survival was 55% (inactive).

Consider `COc1ccc(-c2cn3cccnc3n2)cc1NC(=O)Nc1ccc(Cl)cc1`, for which the survival was 84% (inactive).

On to `COc1cc(-c2nc3nc[nH]n3c2Nc2ccc(C(C)C)cc2)ccc1O`, for which the survival is 70% (inactive).

Consider `Cc1ccc(OCC(=O)Nc2nc(-c3ccc(Br)cc3)ns2)cc1C`, for which the survival is 110% (inactive).

With `COc1ccc(-c2nc(C)c(CCNC(=O)c3c(F)cccc3F)s2)cc1`, the survival was 84% (inactive).

On to `CCOc1ccc(CN2CCN(S(=O)(=O)c3ccc(Cl)cc3)CC2)cc1`, for which the survival is 27% (active).

Consider `Cc1ccc(OCC(=O)OC2=C(C(=O)c3ccccc3)N(C)S(=O)(=O)c3ccccc32)cc1`, for which the survival is 82% (inactive).

Consider `N#Cc1nc(/C=C/c2ccc(F)cc2)oc1N1CCN(c2ccccc2)CC1`, for which the survival was 73% (inactive).

As to `CCSc1nc(-c2ccccc2OC)nc2c1Cc1c(CO)cnc(C)c1O2`, the survival is 80% (inactive).

For the molecule `O=C1CC(c2nc(-c3ccc(Cl)cc3)no2)CN1c1ccc2c(c1)OCCO2` (stereo not drawn), the survival is 115% (inactive).

Consider `COc1ccc(OC(C)C(=O)NCc2nc(-c3cccc(C)c3)no2)cc1` (stereo not drawn), for which the survival was 61% (inactive).

`Cc1cc(SCC(=O)Nc2ccc(Cl)cc2)nc2ccccc12`: the survival was 65% (inactive).

For `CC1CCCCN1C(=O)CN1CCSc2ccccc21` (stereo not drawn), the survival is 74% (inactive).

For the molecule `O=C(NC1CC(=O)N(c2ccc(Cl)cc2)C1)c1cc2ccccc2o1` (stereo not drawn), the survival was 52% (active).

Consider `CC(C)CCNC(=O)c1ccc2c(c1)N(Cc1cccc(Cl)c1)C(=O)c1ccccc1S2`, for which the survival was 83% (inactive).

Take `COc1ccc(-c2ccc(CCC(=O)O)n2-c2cc(Cl)ccc2O)cc1`: the survival is 52% (inactive).

On to `C=CCn1c(NC)nc2c1c(=O)[nH]c(=O)n2C`, for which the survival is 105% (inactive).

With `O=C(CN1C(=O)COc2ccc(S(=O)(=O)N3CCOCC3)cc21)N1CCN(c2cccc(C(F)(F)F)c2)CC1`, the survival is 93% (inactive).

For `COC(=O)c1ccccc1NC(=O)c1cc(CN2CCCC2)on1`, the survival was 75% (inactive).

Consider `CCn1cc(C(=O)NCCCOC)c(=O)c2cc(S(=O)(=O)N3CCc4ccccc4C3)ccc21`, for which the survival is 92% (inactive).

For the molecule `CCOc1ccc(N2CC(c3nc4ccccc4n3Cc3cccc(C)c3)CC2=O)cc1` (stereo not drawn), the survival was 42% (active).

For the molecule `O=C(CSc1nnc(-c2cccs2)o1)Nc1cccc(C(F)(F)F)c1`, the survival was 47% (active).

Take `CCn1c2c(c(=O)n3ncc(C(=O)Nc4ccc(F)c(Cl)c4)c13)CN(Cc1ccc(OC)cc1)CC2`: the survival was 17% (active).

For the molecule `CCc1ccc(CNC(=O)C(C)n2ccc3cc(S(=O)(=O)N4CCCCCC4)ccc32)cc1` (stereo not drawn), the survival is 94% (inactive).

On to `CCC(=O)N1CCc2cc(Br)cc(S(=O)(=O)NCCc3ccc(OC)c(OC)c3)c21`, for which the survival was 52% (inactive).

In the case of `Cc1ccc(S(=O)(=O)c2nnn3c2nc(NCCc2ccccc2)c2sccc23)cc1`, the survival is 65% (inactive).

Take `CCCc1cc(=O)oc2cc(C)c3c(-c4cccc(OC)c4)coc3c12`: the survival is 67% (inactive).

In the case of `CCOc1ccc(NC(=O)NCCN2CCN(c3cc(Cl)ccc3C)CC2)cc1`, the survival was 54% (inactive).

As to `O=C(c1ccc2c(Cl)c3c(nc2c1)CCCC3)N1CCN(c2ccc(Cl)cc2)CC1`, the survival was 92% (inactive).

Take `CCC1(CC)Cc2ccccc2-c2nc(NN)n(Cc3ccccc3)c(=O)c21`: the survival was 48% (active).

For the molecule `CCc1cc2c(cc(C(=O)OC)n2Cc2nc(-c3ccc(C)cc3)oc2C)s1`, the survival was 26% (active).

As for `CCOc1ccc(C(=O)Nc2ccc(S(=O)(=O)N3CCOCC3)cc2)cc1OCC`, the survival was 72% (inactive).

As for `Cc1ccc(NC(=O)c2nc(S(C)(=O)=O)ncc2N(Cc2ccco2)Cc2cccs2)c(C)c1`, the survival was 38% (active).

As for `CC(=O)c1cccc(NC(=O)CN2C(=O)c3ccccc3Sc3ncccc32)c1`, the survival was 95% (inactive).

Consider `Cc1nnc(SCC#N)n1C`, for which the survival was 92% (inactive).

With `Cc1ccccc1-n1nc(CO)c(C(=O)NCCc2ccccc2)n1`, the survival is 86% (inactive).

Take `O=C(Nc1cccc(Cl)c1)C1CCCN(c2ncnc3c2nc2n3CCCCC2)C1` (stereo not drawn): the survival is 17% (active).

Turning to `CCOC(=O)c1[nH]c2ccccc2c1NC(=O)c1ccc(Br)cc1`, the survival is 95% (inactive).

`CCN(c1ccccc1)c1nnc(NC(=O)Nc2cccc(Br)c2)s1`: the survival is 80% (inactive).

On to `CC(C)CCNC(=O)C(=O)Nc1c2c(nn1-c1ccccc1)CS(=O)(=O)C2`, for which the survival was 77% (inactive).

As to `Cc1ccc2nc(NC(=O)CSc3nccn3-c3ccc(Cl)cc3)sc2c1`, the survival is 71% (inactive).

In the case of `CCOC(=O)c1cc(OC(=O)c2ccccc2OC)n(-c2ccccc2)n1`, the survival is 54% (inactive).

On to `CCOC(=O)N1CCN(Cc2nc3cc(NC(=O)CC)ccc3n2C(C)C)CC1`, for which the survival is 100% (inactive).

As to `COc1ccccc1NC(=O)C1CCCN(c2nnc(C)c3c(C)n(-c4ccccc4)nc23)C1` (stereo not drawn), the survival is 84% (inactive).

Consider `COc1ccc(CCNC(=O)c2ccc3c(c2)N(Cc2cccc(Cl)c2)C(=O)CS3)cc1OC`, for which the survival is 54% (active).

As for `Cc1ccc(N(CC(=O)Nc2ccc(C)c(F)c2)S(=O)(=O)c2c(C)n[nH]c2C)cc1`, the survival was 66% (inactive).

`Cc1cc(F)ccc1NC(=O)c1csc2c1CCC(C)C2` (stereo not drawn): the survival was 89% (inactive).

In the case of `CCOC(=O)c1cc(S(=O)(=O)Nc2cc(OC)ccc2OC)[nH]n1`, the survival was 119% (inactive).

For `COc1ccc(Br)c2c1-c1nc(NC(=O)c3ccc(F)cc3)sc1C2`, the survival was 67% (inactive).

Consider `CCn1cc(C(=O)NCc2ccc(C)cc2)c(=O)c2cc(S(=O)(=O)N(C)C3CCCCC3)ccc21`, for which the survival was 75% (inactive).

As to `CC(C)C(=O)OCc1cc(=O)n2nc(C3CC3)sc2n1`, the survival is 86% (inactive).

In the case of `CCOc1ccccc1NC(=O)CN1c2ccccc2S(=O)(=O)c2ccccc21`, the survival was 37% (active).

As to `CCC(C)S(=O)(=O)c1oc(-c2cccs2)nc1S(=O)(=O)c1ccccc1` (stereo not drawn), the survival is 53% (inactive).

Consider `CCc1ccc(NC(=O)CSC2=Nc3ccccc3C3=NC(CCC(=O)NCCc4ccccc4)C(=O)N23)cc1` (stereo not drawn), for which the survival was 81% (inactive).

As for `Cc1ccc(C(=O)Nc2ccc3oc(-c4ccccc4C)nc3c2)cc1`, the survival was 65% (inactive).

Regarding `CCc1nc2ccccc2n1CCCCOc1ccc(Cl)cc1`, the survival is -3% (active).

In the case of `CCN(CC)C(=O)c1sc(NC(=O)c2nc3ncccn3n2)c(C(=O)OC)c1C`, the survival is 137% (inactive).

For `CCOC(=O)c1c(-c2ccccc2)csc1NC(=O)c1cc(-c2ccc(C)c(F)c2)on1`, the survival is 52% (active).

Regarding `CCc1cccc(C)c1NS(=O)(=O)c1ccc2c(c1)CC(C)N2C(=O)C1CC1` (stereo not drawn), the survival was 88% (inactive).

Take `CCOC(=O)c1ccc(NC(=O)c2nn(C)c3c2COc2ccccc2-3)cc1`: the survival is 106% (inactive).

With `CCN1C(=O)c2ccccc2S(=O)(=O)c2ccc(C(=O)NCc3ccc(F)cc3)cc21`, the survival was 59% (inactive).

Consider `CCOCCCNC(=O)c1cc2c(=O)n(C)c3ccccc3c2n1C`, for which the survival was 86% (inactive).

Consider `Cc1nn(-c2ccc(N3CCCCC3)nn2)c(C)c1CCC(=O)NCc1ccccc1`, for which the survival was 67% (inactive).

`COc1ccc(C(=O)N2CCC(C(=O)O)CC2)cc1`: the survival was 97% (inactive).

On to `COCCNC(=O)N1c2ccccc2Sc2ccccc21`, for which the survival is 83% (inactive).

For `COc1ccc(OC)c(C2C(C(N)=O)=C(C)Nc3nc(-c4cccc(Cl)c4)nn32)c1` (stereo not drawn), the survival is 113% (inactive).

As for `Cc1ccccc1Nc1c(-c2ccccc2)nc2cccc(C)n12`, the survival is 98% (inactive).
